This note sets out measurements from PubChem BioAssay (NCATS).

Structures are written as SMILES. Unmarked numbers belong to inactive results. Inconclusive results are not listed. Calls of active or inactive are those of the source. Unless noted, the call rests on the fitted dose curve; in most records, active means well fitted inhibition curve with a large enough effect; inconclusive means small, poorly fitted or top-dose-only effect; inactive means no such curve, though single readings can be large or run the other way. Some results are limits rather than exact numbers.

The target in assay [1] is Cytochrome P450 1A2 (Homo sapiens) (UniProt P05177). The experiment in a line: p450-cyp1a2 (AID 410; calls by dose curve; further: potency means the concentration at half of the fitted maximal effect). The method, boiled down: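 Read-out is luminescence from luciferin produced by CYP1A2 demethylation of Luciferin-ME (100uM, at Km). Detection reagent stopped the 60 min NADPH-dependent reaction; signals were normalized to 57 uM furafylline.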
The target of assay [2] is Glucocorticoid receptor (Homo sapiens) (UniProt P04150). Put plainly: GR-GFP Redistribution (AID 450;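 active means compounds whose dose series gives a full or clear partial fitted curve of increased nuclear translocation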; further: potency means the concentration at half of the fitted maximal effect).
Assay [3] has the same target. The experiment in a line: GR-EFC Redistribution (AID 451; calls by dose curve; further: potency means the concentration at half of the fitted maximal effect). The following applies: CHO-K1 GR-EFC translocation, beta-gal luminescence, 2 h. The method, boiled down: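 Translocation of GR-ED fusion to nuclear EA restores b-gal, read by luminescence after 1 h room-temperature detection. Engineered CHO-K1 biosensor cells, 1,000/well, exposed 2 h at 37 C to titrations up to 46 uM final.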

For assay [4], the target named is Mitogen-activated protein kinase 10 (Mus musculus) (UniProt Q61831). The experiment in a line: JNK3 AlphaScreen Assay (AID 530; active means well fitted curve in either direction with a large enough effect, not every such curve was filed as active;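 further: kinase came from lysate of stimulated human HepG2 cells; signal reports phosphorylation of biotinylated GST-cJun 1-79 at Ser73 with 10 µM ATP; series mostly up to about 57 µM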). The procedure, abridged:
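Kinase buffer: 20 mM Tris-HCl pH 7.6, 10 mM MgCl2, 1 mM DTT, 0.1 mM Na3VO4, 0.01% Tween-20; ATP 10 uM. Substrate biotin-GST-cJun(1-79), enzyme from activated HepG2 lysates. Detection by Ser73 phospho-antibody AlphaScreen.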
In general terms: Alpha assays give light when donor and acceptor beads are brought close together.

Assay [5] addresses 3',5'-cyclic-AMP phosphodiesterase 4B (Homo sapiens) (UniProt Q07343). The experiment in a line: qHTS Assay for Inhibitors of PDE-IV (AID 607; active means well fitted activation curve with a large enough effect in the main read-out, with a control signal flat, not every such curve was filed as active). The method, boiled down:
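ACTOne HEK293 cells carry a modified cAMP-gated CNG channel and express endogenous PDE4; plated 1000 cells/well, compounds up to 22.9 uM final. Membrane-potential dye fluorescence (ex 535/em 590) was read; parental cells received 10 uM forskolin + 100 uM RO 20-1724.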
On the technique in general: qHTS replaces the single test concentration by a dilution series.

For assay [6], the target named is Cytochrome P450 2C9 (Homo sapiens) (UniProt P11712). Put plainly: qHTS Assay for Inhibitors and Substrates of Cytochrome P450 2C9 (AID 883). Further: nearly all actives have a fitted effect of over 60% in size. Further: potency means the concentration at half of the fitted maximal effect. The method, boiled down: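 Luminescent read-out of deoxyluciferin hydroxylation, normalized to 57uM sulphaphenazole (AC100). Reaction: 10nM enzyme, 100uM Luciferin-H (equal to KM), 25mM KPO4, 10 min compound preincubation, then 60 min with NADPH regeneration, both at 37C.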

Assay [7] addresses Cytochrome P450 2D6 (Homo sapiens) (UniProt P10635). The experiment in a line: qHTS Assay for Inhibitors and Substrates of Cytochrome P450 2D6 (AID 891).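 Further: luciferin methyl ether substrate demethylated by CYP2D6 with NADPH regeneration; nearly all actives have a fitted effect of over 60% in size.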 The procedure, abridged: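 Luminescent read-out of luciferin formed by 5 nM human CYP2D6 demethylating 30 uM Luciferin-ME EGE (Km level) over 60 min at room temperature after NADPH regeneration addition. Data normalized to full inhibition by 1.43 uM quinidine.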

For assay [8], the target named is Cytochrome P450 2C19 (Homo sapiens) (UniProt P33261). The experiment in a line: qHTS Assay for Inhibitors and Substrates of Cytochrome P450 2C19 (AID 899). Further: nearly all actives have a fitted effect of over 60% in size. Further: potency means the concentration at half of the fitted maximal effect. The procedure, abridged: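 Luminescence readout of luciferin formed from 10uM Luciferin-H EGE (KM level) by 5 nM CYP2C19 in 50mM KPO4. 60 min NADPH-driven reaction at 37C after 10 min compound preincubation; data scaled to 57uM ketoconazole inhibition.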
Chain of Cytochrome P450 2C19 (Homo sapiens) (P33261 whole entry, looked up): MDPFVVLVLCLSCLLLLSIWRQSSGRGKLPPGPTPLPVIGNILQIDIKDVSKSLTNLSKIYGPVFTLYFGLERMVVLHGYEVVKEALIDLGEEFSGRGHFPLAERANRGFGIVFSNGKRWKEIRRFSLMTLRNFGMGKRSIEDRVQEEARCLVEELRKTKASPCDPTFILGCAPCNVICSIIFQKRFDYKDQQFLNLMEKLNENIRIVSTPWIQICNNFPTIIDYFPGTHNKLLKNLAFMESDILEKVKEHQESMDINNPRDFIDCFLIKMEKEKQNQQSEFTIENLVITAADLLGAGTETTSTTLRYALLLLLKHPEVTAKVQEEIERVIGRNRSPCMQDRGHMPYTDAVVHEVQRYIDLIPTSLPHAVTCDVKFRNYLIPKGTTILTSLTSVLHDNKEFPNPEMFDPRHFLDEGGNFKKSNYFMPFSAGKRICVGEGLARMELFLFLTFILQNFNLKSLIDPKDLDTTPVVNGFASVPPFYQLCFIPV

Chain of Cytochrome P450 2C9 (Homo sapiens) (P11712 whole entry, looked up): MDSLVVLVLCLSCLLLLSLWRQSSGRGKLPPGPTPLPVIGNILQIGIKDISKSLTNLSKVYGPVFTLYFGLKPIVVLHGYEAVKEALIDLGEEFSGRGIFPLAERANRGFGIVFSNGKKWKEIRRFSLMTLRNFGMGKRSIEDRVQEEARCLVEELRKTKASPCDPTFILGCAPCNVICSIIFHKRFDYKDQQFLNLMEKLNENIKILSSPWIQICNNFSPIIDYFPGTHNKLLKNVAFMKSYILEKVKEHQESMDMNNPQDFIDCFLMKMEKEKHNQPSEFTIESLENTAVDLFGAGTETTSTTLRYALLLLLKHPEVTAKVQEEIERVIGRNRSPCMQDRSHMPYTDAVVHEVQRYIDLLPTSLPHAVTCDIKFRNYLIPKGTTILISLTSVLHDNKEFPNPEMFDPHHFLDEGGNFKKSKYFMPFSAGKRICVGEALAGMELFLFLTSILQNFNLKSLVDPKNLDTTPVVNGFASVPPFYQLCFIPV
Chain of Glucocorticoid receptor (Homo sapiens) (P04150 whole entry, looked up, the tested form may be a part): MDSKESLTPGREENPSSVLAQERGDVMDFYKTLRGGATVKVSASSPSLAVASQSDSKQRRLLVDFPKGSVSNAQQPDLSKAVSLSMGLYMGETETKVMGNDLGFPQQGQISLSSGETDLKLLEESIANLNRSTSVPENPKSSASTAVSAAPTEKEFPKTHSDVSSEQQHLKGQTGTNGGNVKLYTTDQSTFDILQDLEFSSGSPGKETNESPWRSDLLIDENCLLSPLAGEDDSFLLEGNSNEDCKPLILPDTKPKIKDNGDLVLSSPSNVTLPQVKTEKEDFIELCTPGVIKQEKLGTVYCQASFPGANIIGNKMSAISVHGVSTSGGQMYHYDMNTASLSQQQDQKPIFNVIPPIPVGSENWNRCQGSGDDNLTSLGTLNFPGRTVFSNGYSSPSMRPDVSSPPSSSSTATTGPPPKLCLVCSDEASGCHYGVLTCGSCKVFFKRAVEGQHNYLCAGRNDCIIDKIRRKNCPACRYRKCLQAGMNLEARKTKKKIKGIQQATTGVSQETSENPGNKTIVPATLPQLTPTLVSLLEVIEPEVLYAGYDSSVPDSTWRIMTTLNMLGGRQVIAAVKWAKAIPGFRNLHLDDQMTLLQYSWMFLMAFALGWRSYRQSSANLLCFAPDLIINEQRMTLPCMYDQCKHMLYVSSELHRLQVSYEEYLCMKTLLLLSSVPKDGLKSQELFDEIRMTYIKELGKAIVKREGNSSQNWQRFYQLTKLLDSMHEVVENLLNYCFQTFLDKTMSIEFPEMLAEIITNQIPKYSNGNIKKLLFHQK
Chain of Cytochrome P450 1A2 (Homo sapiens) (P05177 whole entry, looked up): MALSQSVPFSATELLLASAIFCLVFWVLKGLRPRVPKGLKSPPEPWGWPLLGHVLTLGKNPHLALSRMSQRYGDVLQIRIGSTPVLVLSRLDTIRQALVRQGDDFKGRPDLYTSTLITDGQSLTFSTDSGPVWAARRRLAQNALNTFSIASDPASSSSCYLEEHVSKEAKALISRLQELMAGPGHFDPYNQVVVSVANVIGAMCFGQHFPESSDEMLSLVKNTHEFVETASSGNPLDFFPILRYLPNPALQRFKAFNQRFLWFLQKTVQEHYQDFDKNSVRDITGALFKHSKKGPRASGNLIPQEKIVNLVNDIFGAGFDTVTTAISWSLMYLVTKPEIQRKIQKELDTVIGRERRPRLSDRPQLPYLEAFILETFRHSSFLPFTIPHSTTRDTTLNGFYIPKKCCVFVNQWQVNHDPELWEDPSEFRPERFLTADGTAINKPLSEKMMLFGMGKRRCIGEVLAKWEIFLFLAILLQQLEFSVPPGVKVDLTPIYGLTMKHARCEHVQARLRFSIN
Chain of Cytochrome P450 2D6 (Homo sapiens) (P10635 whole entry, looked up): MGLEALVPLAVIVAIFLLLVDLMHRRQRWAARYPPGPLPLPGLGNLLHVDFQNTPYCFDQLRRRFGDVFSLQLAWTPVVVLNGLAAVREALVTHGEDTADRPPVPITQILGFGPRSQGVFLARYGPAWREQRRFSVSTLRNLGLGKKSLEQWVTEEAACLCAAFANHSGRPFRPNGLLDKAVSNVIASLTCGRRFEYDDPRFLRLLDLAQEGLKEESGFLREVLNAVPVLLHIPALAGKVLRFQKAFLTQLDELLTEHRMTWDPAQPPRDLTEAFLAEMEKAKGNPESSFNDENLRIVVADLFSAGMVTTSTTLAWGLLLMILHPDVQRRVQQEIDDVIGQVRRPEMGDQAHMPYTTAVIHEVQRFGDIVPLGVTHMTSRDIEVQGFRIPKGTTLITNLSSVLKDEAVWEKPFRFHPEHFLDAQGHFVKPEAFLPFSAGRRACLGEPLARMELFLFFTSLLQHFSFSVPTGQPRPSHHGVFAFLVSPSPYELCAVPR
Chain of 3',5'-cyclic-AMP phosphodiesterase 4B (Homo sapiens) (Q07343 whole entry, looked up): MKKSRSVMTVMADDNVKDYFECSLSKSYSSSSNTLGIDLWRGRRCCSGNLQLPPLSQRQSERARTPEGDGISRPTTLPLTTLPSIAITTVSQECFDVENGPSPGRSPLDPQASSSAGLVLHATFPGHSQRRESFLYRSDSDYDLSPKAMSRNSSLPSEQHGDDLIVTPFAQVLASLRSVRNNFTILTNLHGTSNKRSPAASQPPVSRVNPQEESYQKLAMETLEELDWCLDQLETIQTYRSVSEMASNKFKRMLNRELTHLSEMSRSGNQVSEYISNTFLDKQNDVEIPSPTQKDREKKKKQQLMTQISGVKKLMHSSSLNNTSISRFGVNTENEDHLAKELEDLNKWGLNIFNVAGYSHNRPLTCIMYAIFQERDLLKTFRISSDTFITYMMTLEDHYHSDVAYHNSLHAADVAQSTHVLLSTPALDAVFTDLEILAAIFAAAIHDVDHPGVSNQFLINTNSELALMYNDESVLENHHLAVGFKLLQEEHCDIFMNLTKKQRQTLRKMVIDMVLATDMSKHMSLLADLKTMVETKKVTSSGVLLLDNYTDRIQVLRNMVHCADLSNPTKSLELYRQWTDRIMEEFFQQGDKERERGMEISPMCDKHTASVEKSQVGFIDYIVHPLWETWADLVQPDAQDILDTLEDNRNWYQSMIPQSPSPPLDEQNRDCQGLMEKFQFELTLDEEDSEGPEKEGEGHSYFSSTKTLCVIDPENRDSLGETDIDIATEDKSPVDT

Consider `COc1ccc(OC)c([C@H]2Nc3ccccc3NC3=C2C(=O)CC(C)(C)C3)c1Br`, for which the Potency is 20 µM (active) in assay [1]; over 46 µM in assay [2]; over 46 µM in assay [3]; 31.6 µM (active) in assay [6]; 3.16 µM (active) in assay [8]. Moreover, the Potency result in assay [4], in assay [5] and in assay [7] was “inactive” in each case.
Turning to `C=C1CC[C@@H](O)C/C1=C/C=C1\CCC[C@]2(C)[C@@H]1CC[C@H]2[C@@H](C)CCCC(C)C`, the Potency result in assay [1], in assay [4], in assay [6], in assay [7] and in assay [8] was “inactive” throughout. The Potency in assay [2] and in assay [3] was over 46 µM throughout.
As for `C=C1CC[C@@H]2O[C@]2(C)CC[C@@H]2[C@H]1CC2(C)C`, the Potency in assay [1] is 15.8 µM (active); in assay [2], over 46 µM; in assay [3] it was over 46 µM; in assay [6], 25.1 µM (active). In addition, the Potency result in assay [4] and in assay [7] was “inactive” in each case.
For the molecule `COc1ccc2c(c1)[C@]1(C)CCC[C@](C)(CO)[C@@H]1CC2`, the Potency in assay [1] is 15.8 µM (active); in assay [2] it was over 46 µM; in assay [3], over 46 µM; in assay [6] it was 7.94 µM (active). For the same molecule, the Potency result in assay [4] and in assay [7] was “inactive” in each case.
